We go through eight compounds from PubChem BioAssay (NCI).

Among the test systems are HCT-15 colon; HT29 colon; SNB-75 CNS; SNB-19 CNS; U251 CNS; PC-3 prostate; UACC-62 melanoma; LOX IMVI melanoma; SK-MEL-28 melanoma; SK-MEL-2 melanoma; EKVX NSCLC; SN12C renal; UO-31 renal; TK-10 renal; ACHN renal; CAKI-1 renal; A498 renal; CCRF-CEM leukemia; MOLT-4 leukemia.
Common to all, as to assay: NCI-60 one-dose screen, 48 h (100 = growth as untreated, 0 = no growth, -100 = all killed)
Common to all, as to conditions: 10 µM

The structures appear in SMILES notation. The panel holds about 83,000 compounds, 20% with a hit somewhere; the sample as a whole holds those more often.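 Treatment: one concentration, 48 hours, 96-well format. Scoring: percent growth, with anything below 10 considered active.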 Unmarked numbers belong to inactive results. The source made the active and inactive calls.

Regarding `O=C(c1ccc(O)cc1)C1[C@H](c2ccccc2Br)[C@@H](c2ccccc2)NC12C(=O)Nc1ccc(Cl)cc12` (stereo not given in full), the growth in the assay on HCT-15 colon is 12.3%; in the assay on HT29 colon, -30.4% (active); in the assay on SNB-75 CNS, 2.75% (active); in the assay on SNB-19 CNS it was 17.2%; in the assay on U251 CNS, -31.9% (active); with PC-3 prostate, 2.91% (active). The growth with UACC-62 melanoma is 6.97% (active); in the assay with LOX IMVI melanoma, -100% (active); in the assay with SK-MEL-28 melanoma it was 29.2%; with SK-MEL-2 melanoma it was -72.9% (active); in the assay on EKVX NSCLC it was 10.5%; with SN12C renal it was -46.3% (active). Also, the growth in the assay with UO-31 renal was 13.6%; in the assay with TK-10 renal, 7.92% (active); with ACHN renal, 2.5% (active); in the assay with CAKI-1 renal it was 8.16% (active); with A498 renal, 9.06% (active); in the assay on CCRF-CEM leukemia it was 4.97% (active). The growth with MOLT-4 leukemia is -16.2% (active).
Consider `CC(=O)Nc1ccc(-c2cn(-c3cccc(C(=O)Nc4cccc(OC(F)(F)F)c4)c3)nn2)cn1`, for which the growth is 87.3% with HCT-15 colon; 96.9% with HT29 colon; 118% in the assay on SNB-75 CNS; 113% in the assay on SNB-19 CNS; 73.6% with U251 CNS; 85.3% with PC-3 prostate. Moreover, the growth in the assay on UACC-62 melanoma is 73.5%; with LOX IMVI melanoma, 88.6%; in the assay on SK-MEL-28 melanoma, 92.8%; with SK-MEL-2 melanoma, 95.4%; with EKVX NSCLC it was 105%; with SN12C renal, 114%. In addition, the growth with UO-31 renal was 131%; with TK-10 renal, 111%; with ACHN renal it was 101%; in the assay with CAKI-1 renal, 94.5%; in the assay on A498 renal, 178%; in the assay with CCRF-CEM leukemia it was 98.1%. For the same compound, the growth in the assay with MOLT-4 leukemia is 109%.
On to `Nc1nc(-c2ccccc2)cs1`, for which the growth in the assay with HCT-15 colon is 23.7%; in the assay with HT29 colon it was 78.6%; in the assay with SNB-75 CNS, 59.2%; with SNB-19 CNS, 77%; in the assay with U251 CNS, 28.3%; in the assay with PC-3 prostate, 25.1%. The growth is 53.4% in the assay on UACC-62 melanoma; 22% in the assay with LOX IMVI melanoma; 87.9% with SK-MEL-28 melanoma; 61.6% in the assay with SK-MEL-2 melanoma; 32% with EKVX NSCLC; 68.2% in the assay with SN12C renal. Further, the growth with UO-31 renal is 29%; in the assay with TK-10 renal, 83.5%; in the assay on ACHN renal, 59.5%; with CAKI-1 renal, 69.9%; in the assay with A498 renal, 94.7%; in the assay with CCRF-CEM leukemia, 43.3%. Moreover, the growth in the assay on MOLT-4 leukemia was 35.1%.
Regarding `O=C(c1ccc(O)cc1)C1[C@H](c2ccc(Br)cc2)[C@@H](c2ccccc2)NC12C(=O)Nc1ccc(Br)cc12` (stereo not given in full), the growth in the assay with HCT-15 colon is -47.3% (active); in the assay with HT29 colon it was -31.5% (active); with SNB-75 CNS, 45.8%; with SNB-19 CNS it was 11.8%; with U251 CNS it was -48.7% (active); with PC-3 prostate, 21.4%. For the same compound, the growth in the assay on UACC-62 melanoma is -35.7% (active); with SK-MEL-2 melanoma, -21.1% (active); in the assay on EKVX NSCLC, 6.1% (active); in the assay with SN12C renal it was -83.5% (active); with UO-31 renal, -27.3% (active); in the assay with TK-10 renal, -5.38% (active). Also, the growth was 2.27% (active) in the assay with ACHN renal; 3.36% (active) in the assay with CAKI-1 renal; 10.9% with A498 renal; 19.7% in the assay with CCRF-CEM leukemia; 12.4% in the assay on MOLT-4 leukemia.
With `COc1ccc(CN2[C@H](C(=O)NCCCCCCC(=O)NO)Cc3c([nH]c4ccccc34)[C@H]2C2CC2)cc1`, the growth was 8.85% (active) in the assay on HCT-15 colon; 6.33% (active) in the assay on HT29 colon; 10.2% in the assay with SNB-75 CNS; 6.72% (active) with SNB-19 CNS; -20.8% (active) in the assay on U251 CNS; 19.1% in the assay with PC-3 prostate. Further, the growth in the assay on UACC-62 melanoma is -68.6% (active); with LOX IMVI melanoma, -100% (active); in the assay on SK-MEL-28 melanoma it was 9.84% (active); in the assay on SK-MEL-2 melanoma, -16.7% (active); in the assay with EKVX NSCLC, 16.8%; in the assay on SN12C renal, 7.85% (active). In addition, the growth with UO-31 renal is 7.67% (active); in the assay on TK-10 renal it was -19.7% (active); in the assay on ACHN renal, 0.712% (active); in the assay with CAKI-1 renal, 4% (active); in the assay on A498 renal, -38.3% (active); in the assay with CCRF-CEM leukemia it was 19.7%. The growth with MOLT-4 leukemia is 12.2%.
With `COc1ccc(-c2ccc(/C=N/NC(=O)c3[nH]c4ccc(Br)cc4c3-c3ccccc3)s2)cc1`, the growth in the assay on HCT-15 colon is 68.4%; with HT29 colon it was 84.5%; with SNB-75 CNS, 88.1%; with SNB-19 CNS it was 73.8%; in the assay with U251 CNS it was 35.9%; in the assay with PC-3 prostate, 91.7%. For the same compound, the growth in the assay on UACC-62 melanoma was 45.9%; in the assay with LOX IMVI melanoma, 75.5%; in the assay on SK-MEL-28 melanoma, 105%; with SK-MEL-2 melanoma, 106%; in the assay on EKVX NSCLC, 110%; with SN12C renal, 74.9%. In addition, the growth in the assay with UO-31 renal was 86.4%; with TK-10 renal, 127%; with ACHN renal, 106%; with CAKI-1 renal, 94.8%; in the assay on A498 renal, 131%; in the assay with CCRF-CEM leukemia, 88%. Also, the growth with MOLT-4 leukemia is 87.6%.
On to `O=C(NO)c1ccc(Cn2ccc3c(NCc4ccccc4)ncnc32)cc1`, for which the growth in the assay with HCT-15 colon was -16.7% (active); with HT29 colon it was 0.726% (active); with SNB-75 CNS, -8.17% (active); with SNB-19 CNS it was -7.76% (active); in the assay with U251 CNS, -34% (active); in the assay on PC-3 prostate, 7.14% (active). For the same compound, the growth in the assay on UACC-62 melanoma is -43.3% (active); with LOX IMVI melanoma, -99.6% (active); with SK-MEL-28 melanoma it was 0.239% (active); with SK-MEL-2 melanoma it was -2.65% (active); with EKVX NSCLC, 21.4%; with SN12C renal, 13.9%. For the same compound, the growth was 4.26% (active) with UO-31 renal; -7.3% (active) with TK-10 renal; 0.241% (active) in the assay on ACHN renal; 2.72% (active) with CAKI-1 renal; -20.1% (active) in the assay on A498 renal; 8.45% (active) in the assay with CCRF-CEM leukemia. The growth in the assay with MOLT-4 leukemia is 3.81% (active).
For the compound `CCOC(=O)N/C(=C1/OCCN1C)[P+](c1ccccc1)(c1ccccc1)c1ccccc1`, the growth with HCT-15 colon was 98.5%; in the assay on HT29 colon, 60.3%; in the assay on SNB-75 CNS it was 84.3%; in the assay on SNB-19 CNS, 71.6%; with U251 CNS it was 66.3%; with PC-3 prostate it was 50.5%. Moreover, the growth is 51% in the assay on UACC-62 melanoma; 57.5% in the assay on LOX IMVI melanoma; 61.3% with SK-MEL-28 melanoma; 79.9% with SK-MEL-2 melanoma; 64.3% in the assay on EKVX NSCLC; 76.6% in the assay on SN12C renal. Further, the growth in the assay with UO-31 renal is 87.2%; in the assay with TK-10 renal it was 92.1%; in the assay on ACHN renal, 107%; in the assay on CAKI-1 renal it was 102%; in the assay on A498 renal, 115%; in the assay on CCRF-CEM leukemia, 67.5%. Further, the growth with MOLT-4 leukemia was 83.7%.
